In paper PMC4336329 (PLoS ONE, 2015):
About 14,000 (4.5%) of roughly 310,000 compounds showed an effect of 50% or more. The effect is printed as a negative number. The list comes from a sample in which strong results are over-represented; it also holds similar structures and randomly drawn compounds.

Target: human ether-à-go-go-related gene (hERG) potassium channel (human, UniProt Q12809)
Test: primary screen, population patch clamp on CHO cells stably expressing hERG; higher = less effect of the substance
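Further: peak tail current of the secondary pulse compared with the same well before compound.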

Chain of human ether-à-go-go-related gene (hERG) potassium channel (Q12809 whole entry, looked up): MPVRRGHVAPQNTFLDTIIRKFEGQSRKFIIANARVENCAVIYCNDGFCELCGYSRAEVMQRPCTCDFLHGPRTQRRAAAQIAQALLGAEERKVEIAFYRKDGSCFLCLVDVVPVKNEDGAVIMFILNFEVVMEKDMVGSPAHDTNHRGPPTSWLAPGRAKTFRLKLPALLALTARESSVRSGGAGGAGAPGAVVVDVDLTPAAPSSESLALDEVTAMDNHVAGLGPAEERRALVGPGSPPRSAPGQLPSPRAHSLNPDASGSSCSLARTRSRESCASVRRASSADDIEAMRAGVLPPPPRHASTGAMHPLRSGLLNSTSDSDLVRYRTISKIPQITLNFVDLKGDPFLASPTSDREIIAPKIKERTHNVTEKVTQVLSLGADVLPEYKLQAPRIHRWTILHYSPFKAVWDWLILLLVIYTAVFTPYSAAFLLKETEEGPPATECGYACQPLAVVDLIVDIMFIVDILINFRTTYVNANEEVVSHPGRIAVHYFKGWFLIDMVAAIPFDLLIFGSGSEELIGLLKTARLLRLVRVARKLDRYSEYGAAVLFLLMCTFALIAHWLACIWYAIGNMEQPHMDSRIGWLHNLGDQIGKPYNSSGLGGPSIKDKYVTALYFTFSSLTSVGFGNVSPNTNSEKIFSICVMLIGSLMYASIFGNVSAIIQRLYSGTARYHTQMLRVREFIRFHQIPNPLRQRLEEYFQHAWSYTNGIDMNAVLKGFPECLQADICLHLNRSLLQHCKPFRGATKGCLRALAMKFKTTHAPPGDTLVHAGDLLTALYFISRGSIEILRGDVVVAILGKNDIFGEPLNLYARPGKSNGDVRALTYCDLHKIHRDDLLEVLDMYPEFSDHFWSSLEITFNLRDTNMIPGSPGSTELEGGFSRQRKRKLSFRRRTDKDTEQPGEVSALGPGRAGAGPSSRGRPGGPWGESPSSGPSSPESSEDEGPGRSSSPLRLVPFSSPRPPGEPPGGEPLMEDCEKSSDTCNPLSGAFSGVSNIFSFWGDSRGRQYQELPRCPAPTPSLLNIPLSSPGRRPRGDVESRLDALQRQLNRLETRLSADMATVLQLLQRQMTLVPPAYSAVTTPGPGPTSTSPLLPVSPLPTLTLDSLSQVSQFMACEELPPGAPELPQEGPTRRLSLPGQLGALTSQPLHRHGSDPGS

SMILES	hERG current change (%, negative = inhibition) at 10uM [%]
CN(C)CCN(Cc1cc2cc3c(cc2[nH]c1=O)OCO3)C(=S)NCc1ccco1	-11.4
CC1=C(C(=O)Nc2ccc(F)cc2)C(c2ccc(C)o2)C2=C(CC(C)(C)CC2=O)N1 (centres unmarked)	-7.85
CC(=O)NC1C(OCc2cccc(Br)c2)OC(COC(C)=O)C(OC(C)=O)C1OC(C)=O (centres unmarked)	-12.4
COc1cc(/C=N\NC(=O)CNC(=O)C2COc3ccccc3O2)ccc1O (centres unmarked)	-26.8
CCn1cc(CN2CCC(n3nccc3NC(=O)c3ccccc3C)CC2)c(C)n1	-37.9
CCOC(=O)C1(CCOC)CCN(Cc2ccc3nonc3c2)CC1	-10.5
Cc1ccc2nc(C(C)O)[nH]c2c1 (centres unmarked)	17.3
Cc1cc(C)c(C(=O)C(C)OC(=O)Cn2cnc3c2c(=O)n(C)c(=O)n3C)cc1C (centres unmarked)	-17.6
COc1cccc(NC(=O)CN(C)C(=O)CCCNC(=O)c2ccc(Cl)cc2)c1	-46.5
COc1ccc(OCC(O)CN(C)C(=O)/C=C/c2cccc([N+](=O)[O-])c2)cc1 (centres unmarked)	-80.5
COc1ccc(S(=O)(=O)N2CCN(Cc3ccc(Cl)cc3)CC2)cc1	-10.8
COc1ccccc1CN(Cc1cccnc1)S(=O)(=O)c1ccc(-n2cnnn2)c(OC)c1	-63
Cc1cccc(OCC(=O)N2CCC(N3CCCCCC3)CC2)c1	-11.2
COCC(=O)N=Nc1c(O)[nH]c2ccccc12	-5.52
Cc1nn(-c2ccccc2)c(Cl)c1/C=N/Nc1ccc(Cl)c(C(=O)O)c1	21.3
COc1ccccc1-n1cnnc1SCC(=O)c1ccc[nH]1	-0.89
Cc1cc(NC(=O)CSc2nnc(COc3ccccc3)n2Cc2ccco2)no1	2.24
CCOc1cc2c(cc1OCC)-n1cccc1C(c1ccc(OC(F)F)cc1)NC2.Cl (centres unmarked)	-65.3
O=c1c2ccccc2oc2ccc(NCCCn3ccnc3)cc12	9.83
Cc1cccc(OCCCOc2cccc3cccnc23)c1C	10.4
CCn1c(SCC(=O)Nc2ccc(C(C)=O)cc2)nc2nc3c(cc2c1=O)CCCC3	-20.5

SMILES	hERG current change (%, negative = inhibition) at 10uM [%]
CCS(=O)(=O)N1N=C(c2ccc(NS(C)(=O)=O)cc2)CC1c1ccccc1 (centres unmarked)	-62.1
CCOC(=O)C1(CCOc2ccccc2)CCN(Cc2ccc(-n3cccn3)cc2)CC1	-84.1
O=C(CNC(=O)c1ccc(Br)cc1)NCCc1nc2ccccc2[nH]1	-6.76
Cc1ccc(NC(NC(=O)c2ccccc2[N+](=O)[O-])C(Cl)(Cl)Cl)cc1 (centres unmarked)	-5.27
O=C(CSc1ncnc2sccc12)Nc1ccccc1	21.2
O=C(CC1CCCC1)Nc1cc(C(F)(F)F)ccc1-n1cncn1	-10.4
Cc1ccc(NS(=O)(=O)c2cccs2)c(C)c1	-2.42
COc1cc(N2C(=O)c3ccccc3C2=O)c(Cl)cc1C(=O)OCC(=O)N1CCOCC1	-9.43
CNC(=S)N(Cc1ccc(OC)cc1)Cc1cc2ccc(C)cc2[nH]c1=O	14
Cc1nc(N2CCOCC2)c2oc3ccccc3c2n1	-9.35
O=C(CN1CCN(C(=O)C2CCCO2)CC1)Nc1ccc(Br)cc1 (centres unmarked)	-70
O=C1N(Cc2cccc(Cl)c2)C[C@@H]2C[C@@H](c3ccsc3)N3CCC[C@@]123	-60.1
CN(C)S(=O)(=O)c1ccc2c(c1)c(=O)c(C(=O)NCCCN1CCCCCC1)cn2C	-4.72
CN(CCOc1ccc(Cl)cc1)CC(=O)Nc1ccc(OC(F)(F)F)cc1	8.27
CC(=O)c1cccc(OCC(=O)N2CCN(c3ccc(C(F)(F)F)cn3)CC2)c1	-16.3
O=C(/C=C/c1cccc(F)c1)N1CCc2ccccc21	4.51
OCCC1CN(Cc2cccn2-c2ccccn2)CCN1Cc1ccccc1 (centres unmarked)	-76.5
CC(=O)c1ccc(NC(=O)C(C)N(C)CC(=O)Nc2cccc(F)c2)cc1 (centres unmarked)	-17.3
CCCCn1nnnc1NCc1cccnc1	8.93
O=C(O)CC12C[C@H]3C[C@@H](C1)CC(n1ncc(N4CCN(c5ccccc5)CC4)c(Cl)c1=O)(C3)C2	6.36
N#CCCN(CC(=O)O)S(=O)(=O)c1ccccc1	5.74

SMILES	hERG current change (%, negative = inhibition) at 10uM [%]
Cc1cc(CC(C)C)n(-c2nc3ccccc3c(=O)n2OCc2ccccc2)n1	-7.08
CN(C)Cc1ccccc1C1(O)c2ccccc2CSc2ccccc21.Cl (centres unmarked)	9.09
COC(=O)c1ccc(OC)c(CSc2nnc(COc3ccccc3)o2)c1	-17.7
Cc1ccc(/C=N/Nc2cc(C)nc(NCc3ccccc3)n2)cc1	-6.03
Cc1cc(C(=O)C(=O)N(C)C)c(C)n1-c1ccc([N+](=O)[O-])cc1	-25.7
COc1ccc([C@@H]2CC=C(C(=O)O)[C@H](c3ccc(F)cc3)N2S(=O)(=O)c2ccc(Cl)cc2)cc1	27.2
O=C(/C=C/c1ccc([N+](=O)[O-])cc1)NCc1cccnc1	-42.7
CCCCN(CCCNC(=O)C1CCN(S(=O)(=O)CC)CC1)c1ccccc1	-51.1
Cc1ccc(OCCC(=O)OCC(=O)Nc2ccc3[nH]c(=O)[nH]c3c2)cc1	-20.3
CCOC(=O)c1cc2occc2n1CCCN1C(=O)c2ccccc2C1=O	-23.5
Cc1ccc2sc(N(CCCN(C)C)C(=O)c3ccc(S(=O)(=O)N(C)C4CCCCC4)cc3)nc2c1C.Cl	-8.13
COc1cccc(-c2ccc(NC(=O)C3CCCN(Cc4cnc(C)n4C)C3)cc2)c1 (centres unmarked)	-74.3
Cc1cccc(CSc2nnc(-c3ccccn3)n2N)c1	2.88
CCOC(=O)C1(CCOc2ccccc2)CCN(Cc2cccc(-n3cccn3)c2)CC1	-79.3
Cc1ccc(-c2nnc(NCc3nc4ccccc4[nH]3)c3ccccc23)cc1S(=O)(=O)N1CCCCC1.Cl	-7.08
COC(=O)C1=C(O)/C(=C\c2ccc(CNC(=O)C(=O)Nc3ccc(C)c(C)c3)o2)N=C1C	-17.8
CCCn1c(C2CC(=O)N(c3ccc(C)cc3)C2)nc2ccccc21 (centres unmarked)	-52.9
COc1ccc(C(CNC(=O)C(C)(C)Oc2ccc(Cl)cc2)N2CCCCC2)cc1 (centres unmarked)	-53.8
Cc1cccc(CN2CCN(Cc3ccc(Cl)cc3)CC2)c1.O=C(O)C(=O)O	-40
COc1ccc(-n2ccnc2CN2CCN(C3CCCC3)C(CCO)C2)cc1 (centres unmarked)	-29.1
N#CCc1c(C#N)c(N)nc(N2CCCC(CO)C2)c1C#N (centres unmarked)	1.82

SMILES	hERG current change (%, negative = inhibition) at 10uM [%]
CCCCS(=O)CC(COC)OC(=O)c1ccccc1 (centres unmarked)	2.46
Cc1cc(NC(=O)C2CCCCC2)nc2c1c(=O)oc1ccccc12	3.61
CCOc1ccccc1CN1CCN(Cc2ccc3cc(F)ccc3n2)CC1CCO (centres unmarked)	-65.7
O=C1c2ccccc2NC(c2ccc3c(c2)OCCO3)N1c1ccc2c(c1)OCCO2 (centres unmarked)	10.9
CCOC(=O)c1c(-c2ccccc2)csc1NC(=O)CCN1CCOCC1.O=C(O)C(=O)O	-33.2
CCN(c1ccccc1)S(=O)(=O)c1cc(C(=O)OC(C)C(=O)Nc2ccc3c(c2)OCCO3)ccc1C (centres unmarked)	14.1
Cn1c2ccccc2c2cc(C(=O)NNS(=O)(=O)c3ccc(F)cc3)sc21	-5.97
Cc1ccc(C(C)C)c(O)c1	19.7
CCOc1ccc(-n2c(N)c(C(=O)N3CCN(C)CC3)sc2=S)cc1	-51
COc1cccc(-c2ccc(NC(=O)C3CCCN(Cc4cc(C)[nH]n4)C3)cc2)c1 (centres unmarked)	-36.5
COCCCn1c(SCC(=O)Nc2oc(C)c3c(C)n[nH]c(=O)c23)nc2sc3c(c2c1=O)CCC3	-49.7
O=C(O)c1ccc(N2CCN(Cc3ccc4c(c3)OCO4)CC2)c([N+](=O)[O-])c1	17.3
COc1ccccc1N(C(=O)c1csnn1)C(C(=O)NC1CCCC1)c1ccccc1 (centres unmarked)	-1.69
O=C(Cn1ncc2c(=O)oc3ccccc3c21)N1CCN(c2ccccn2)CC1	-41
CN1CCN(c2ccccc2NC(=O)COc2ccc(C3CCCCC3)cc2)CC1	16.8
COc1ccc(CCNC(=O)c2c(O)c3ccccc3[nH]c2=O)cc1	15.4
CCOc1ccc(/C(O)=C2/C(=O)C(=O)N(CCN(C)C)C2c2ccccc2)cc1Cl (centres unmarked)	-5.2
Cc1ccc(Cl)cc1NC(=S)N(CCCN1CCN(C)CC1)Cc1cccs1	-61.7
O=C(CCN1CCN(c2ccccc2F)CC1)Nc1ccccc1Cl	-2.49
O=C(c1cccc(C(F)(F)F)c1)N1CCC(O)(CS(=O)(=O)Cc2ccc(Cl)cc2)CC1	17.5
